From PubChem
TsaE inh = YjeE (TsaE) inhibition, E. coli; AID 605; actives 0.05% (n = 71,000); P0AF67; purified YjeE enzyme, qHTS inhibition assay; Potency, µM
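Fluorescence polarization of a BODIPY Texas Red–ADP probe (2 uM) bound to purified YjeE (10 uM) was read after 15 min room-temperature incubation with compounds. Loss of polarization marks inhibitors; ADP serves as titrated control.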
DNA Pol III inh = DNA polymerase III holoenzyme inhibition | reconstituted DNA polymerase III holoenzyme replication, biochemical | Potency, µM (doses to about 57.1 µM), for the others: at the highest dose activity change, negative = inhibition | actives 0.25% (n = 71,000); further: potency means the concentration at half of the fitted maximal effect; on the % scale 0 is the no-effect control and ±100 the full control effect
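Reconstituted *E. coli* holoenzyme (0.35 nM Pol III, 1 nM beta, 154 nM SSB, 2 nM primase) was preincubated with compound for 15 min at RT. Synthesis on 1.4 nM ssM13Gori ran 35 min, then was stopped with PicoGreen/EDTA and read as dsDNA fluorescence.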
Hsp90 Hop PPI = changes Hsp90-Hop TPR2A binding signal, up or down | AID 595 | Potency, µM (top dose mostly 57 µM), inactives show at the top dose activity change, negative = inhibition | AlphaScreen TPR2A-His6 binding biotin-Hsp90 C-terminal peptide | actives 0.44% (n = 71,000); active means well fitted curve in either direction with a large enough effect; inconclusive means small, poorly fitted or top-dose-only effect, or another doubt; further: potency means the concentration at half of the fitted maximal effect; on the % scale 0 is the no-effect control and ±100 the full control effect
BRCT inh green = blocks human BRCA1 BRCT binding to phosphopeptide, green readout; actives 0.05% (n = 75,000); P38398; Potency, µM (top dose mostly 76.9 µM), without a hit: at the highest dose activity change, negative = inhibition, most hits filed as inhibitors; AID 875; BRCA1 BRCT-phosphopeptide binding, green fluorescence polarization;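 further: potency means the concentration at half of the fitted maximal effect; plate controls were peptide without protein for full effect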
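Compounds were incubated for 12 min at room temperature with a complex of 100 nM fluorescein-tagged pBACH1 decapeptide and 250 nM His-tagged BRCT protein. Buffer was phosphate pH 7.3 with EDTA, DTT and Tween 20. Disruption of binding lowers the polarization signal.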
BRCT inh red = BRCT-phosphoprotein interaction inhibition (red fluorophore). BRCT-phosphopeptide binding, red fluorescence polarization. actives 0.03% (n = 75,000). AID 892. P38398. Potency, µM (doses to about 76.9 µM), for inactives: at the highest dose activity change, negative = inhibition, hits mostly inhibitors; further: on the % scale 0 is the no-effect control and ±100 the full control effect
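Rhodamine-labelled pBACH1 10-mer (100 nM) bound to BRCT domain (100 nM) at pH 7.3; compounds incubated 12 min room temperature, polarization read. Free peptide defines full inhibition; unlabelled decapeptide titrated as control.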
An asterisk follows results filed as active; ! = repeats disagree; [ ] = dose if it differs, or a comment. In the library only some 0.53% were active in any assay of this set; here they are far more common. Unless noted, the call rests on the fitted dose curve; in most records, active means well fitted curve in the direction sought with a large enough effect; inconclusive means small, poorly fitted or top-dose-only effect, or another doubt; inactive means no such curve, though single readings can be large; an effect the other way counts as inactive or inconclusive.

`CN(C)c1ccc(-c2nc(NC3CCNCC3)c3ccccc3n2)cc1` gave TsaE inh inactive, DNA Pol III inh inconclusive, Hsp90 Hop PPI -7%, BRCT inh green -2% and BRCT inh red 1%.
For Cc1ccc2nc(CSc3nnc(-c4ccco4)n3-c3ccccc3)cc(=O)n2c1 the results were TsaE inh inactive, DNA Pol III inh -2%, Hsp90 Hop PPI -1%, BRCT inh green -1% and BRCT inh red 0%.
O=C(Nc1ccc(-n2nncc2-c2ccco2)cc1)c1cc2ccccc2oc1=O was read as TsaE inh inactive, DNA Pol III inh 13µM*, Hsp90 Hop PPI 1%, BRCT inh green -1% and BRCT inh red 1%.
CC[C@H](C)[C@@H]1O[C@]2(CC[C@@H]1C)C[C@H]1C[C@H](CC=C(C)[C@@H](O[C@H]3C[C@H](OC)[C@H](O[C@H]4C[C@H](OC)[C@H](O)[C@H](C)O4)[C@H](C)O3)[C@@H](C)C=CC=C3CO[C@@H]4[C@@H](O)C(C)=C[C@H](C(=O)O1)[C@@]34O)O2 was read as TsaE inh inactive, DNA Pol III inh 4%, Hsp90 Hop PPI -23%, BRCT inh green -1% and BRCT inh red -2%.
Cc1nn(-c2ccc(S(=O)(=O)O)cc2)c(O)c1N=Nc1ccc(-c2ccc(N=Nc3ccc4c(S(=O)(=O)O)cc(S(=O)(=O)O)c(N)c4c3O)c(O)c2)cc1O.[Cu].[Cu] was read as TsaE inh inconclusive, DNA Pol III inh 1.3µM*, Hsp90 Hop PPI -16%[11 µM], BRCT inh green 6.3µM* and BRCT inh red 2.5µM*.
`NNc1nncc2ccccc12` gave TsaE inh inactive, DNA Pol III inh -5%[25.6 µM], Hsp90 Hop PPI 13µM*!, BRCT inh green 0%[3.08 µM] and BRCT inh red 0%.
c1ccc2c(NC3CCNCC3)nc(-c3ccoc3)nc2c1 was read as TsaE inh inactive, DNA Pol III inh -16%, Hsp90 Hop PPI -10%, BRCT inh green -1% and BRCT inh red -1%.
Screening O=C(O)CN(CC(=O)O)Cc1cc2c(-c3ccccc3C(=O)O)c3cc(CN(CC(=O)O)CC(=O)O)c(=O)cc-3oc2cc1O returned BRCT inh green 0.13µM* and BRCT inh red 0.63µM*.
`CC(C)(C(=O)O)c1ccc([C@@H](O)CCCN2CCC(C(O)(c3ccccc3)c3ccccc3)CC2)cc1` gave TsaE inh inactive, DNA Pol III inh -5%, Hsp90 Hop PPI -2%, BRCT inh green -2% and BRCT inh red 2%.
Screening C=C(CO)[C@H]1Cc2c(ccc3c(=O)c4c(oc23)COc2cc(OC)c(OC)cc2-4)O1 returned TsaE inh inactive, DNA Pol III inh -3% and Hsp90 Hop PPI -6%.
CCOC(=O)CCc1nc2ccccc2[nH]1 was read as TsaE inh inactive, DNA Pol III inh -6%, Hsp90 Hop PPI 1%, BRCT inh green 0% and BRCT inh red 1%.
Screening Cc1cc2nc3c(=O)[nH]c(=O)nc-3n(CC(O)C(O)C(O)CO)c2cc1C (configuration not stated) returned TsaE inh inactive, DNA Pol III inh 227%, Hsp90 Hop PPI -6%, BRCT inh green 13µM*! and BRCT inh red -9%.
CCOC(=O)C1=C(C)NC(C)=C(C(=O)OC)[C@H]1c1cccc(Cl)c1Cl was read as TsaE inh inactive, DNA Pol III inh -7%, Hsp90 Hop PPI 21%, BRCT inh green -2% and BRCT inh red -2%.
Screening C[C@H](NC(=O)/C(C#N)=C/c1ccc(O)c(O)c1)c1ccccc1 returned TsaE inh inactive, DNA Pol III inh -8%, Hsp90 Hop PPI 7.9µM*!, BRCT inh green -2% and BRCT inh red -1%.
Screening [Cl][In]([Cl])[Cl] returned TsaE inh inconclusive, DNA Pol III inh 32µM*, Hsp90 Hop PPI -1%, BRCT inh green -1% and BRCT inh red -2%.
C[C@@H]1C(=O)O[C@@H]2C[C@@]34[C@H]5C[C@@H](C(C)(C)C)[C@@]36[C@@H](OC(=O)[C@@H]6O)O[C@]4(C(=O)O5)[C@@]12O was read as TsaE inh inactive, DNA Pol III inh -5% and Hsp90 Hop PPI -1%.
`Cc1ccc2nc(CSc3nnc(-c4ccco4)o3)cc(=O)n2c1` gave TsaE inh inactive, DNA Pol III inh 20µM*, Hsp90 Hop PPI -4%, BRCT inh green -12% and BRCT inh red -21%.
`O=c1cc(-c2ccccc2)oc2cc(O)c(O)c(O)c12` gave TsaE inh inactive, DNA Pol III inh -24%, Hsp90 Hop PPI inconclusive, BRCT inh green -3% and BRCT inh red -4%.
`CN(C)Cc1ccccc1-c1nc(NC2CCNCC2)c2ccccc2n1` gave TsaE inh inactive, DNA Pol III inh 25µM*, Hsp90 Hop PPI -1%, BRCT inh green 0% and BRCT inh red -1%.
O=C(NCCCCN1CCCC1)c1ccc(-n2c(=O)c(=O)[nH]c3ccccc32)cc1 was read as BRCT inh green -1% and BRCT inh red -2%.
CCc1cccc2nc3c(c([Si](CC)(CC)CC)c12)Cn1c-3cccc1=O was read as TsaE inh inactive, DNA Pol III inh 1%, Hsp90 Hop PPI 25µM*, BRCT inh green 23% and BRCT inh red -2%.
`O=S1(=O)Nc2c(ccc3cccnc23)-c2ccccc21` gave TsaE inh inactive, DNA Pol III inh -24%, Hsp90 Hop PPI 3.2µM*, BRCT inh green -1% and BRCT inh red -2%.
`COc1cc(-c2ccc(N=Nc3ccc4c(S(=O)(=O)O)cc(S(=O)(=O)O)c(N)c4c3O)c(OC)c2)ccc1N=Nc1ccc2c(S(=O)(=O)O)cc(S(=O)(=O)O)c(N)c2c1O` gave TsaE inh 50µM*, DNA Pol III inh 2.5µM*, Hsp90 Hop PPI 4µM*!, BRCT inh green 40µM*! and BRCT inh red inconclusive.
Screening Nc1c2c(nc3ccccc13)CCCC2 returned TsaE inh inactive, DNA Pol III inh -10%, Hsp90 Hop PPI -3%, BRCT inh green 4% and BRCT inh red 1%.
For C[C@@]12CCC(=O)C=C1CC[C@H]1[C@@H]2[C@@H](O)C[C@]2(C)[C@@H]1CC[C@@]2(O)C(=O)CO the results were TsaE inh inactive, DNA Pol III inh -7%[11.4 µM], Hsp90 Hop PPI -1%[11 µM], BRCT inh green -2%[15.4 µM] and BRCT inh red -3%[15.4 µM].
For CCOC(=O)CCCc1sc(N)nc1-c1[nH]c(=O)[nH]c1C the results were TsaE inh inactive, DNA Pol III inh -1%, Hsp90 Hop PPI 4µM*, BRCT inh green -1% and BRCT inh red -3%.
